Giardia FBPA inh = qHTS Assay for Inhibitors of Fructose-1,6-bisphosphate Aldolase from Giardia Lamblia; A8B2U2; purified Giardia FBPA; Potency, µM (series often up to 59.6 µM), for inactives: at the highest dose activity, negative = inhibition, most hits filed as inhibitors; AID 2451, 2010; actives 0.71% (n = 290,000); also: potency is read from the fitted curve at half-maximal effect; % is scaled to controls: 0 for no effect and ±100 for the full control effect; nearly all actives have a fitted effect of over 55% in size
Target sequence (A8B2U2 whole entry, looked up): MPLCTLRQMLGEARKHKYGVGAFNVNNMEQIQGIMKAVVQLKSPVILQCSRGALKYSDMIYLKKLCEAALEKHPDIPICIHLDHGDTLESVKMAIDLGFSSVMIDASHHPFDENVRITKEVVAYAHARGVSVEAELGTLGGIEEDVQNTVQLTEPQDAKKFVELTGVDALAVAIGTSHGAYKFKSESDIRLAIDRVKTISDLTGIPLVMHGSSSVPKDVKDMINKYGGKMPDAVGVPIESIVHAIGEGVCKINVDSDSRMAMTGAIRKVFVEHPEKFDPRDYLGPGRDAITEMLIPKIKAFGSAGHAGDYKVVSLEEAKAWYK
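Giardia FBPA (40 nM reagent) was preincubated 10 min at RT with compound (up to 57.5 uM final), then substrate plus GAPDH/TPI/NAD/arsenate coupling system with diaphorase/resazurin was added; resorufin fluorescence (525/598 nm) was read after 20 min.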
CHX counter = Cycloheximide Counterscreen for Small Molecule Inhibitors of Shiga Toxin | max response, % | cell reporter, cycloheximide protein synthesis inhibition counterscreen | AID 2314, 2010 | actives 12% (n = 300,000); in the data active = max response mostly above about 13%, no sharp cut-off; inactive = mostly below about 14%; also: read at 38.3 µM for the half of the compounds with a filed dose; 0% is about no effect
LmPK inhibitor = qHTS Assay for Inhibitors of Leishmania Mexicana Pyruvate Kinase (LmPK); purified LmPK, Kinase-Glo ATP luminescence, 1 h; AID 1721, 2009; actives 0.37% (n = 290,000); Potency, µM (top dose mostly 57.5 µM), for the others: at the top dose activity change, negative = inhibition, actives largely listed as inhibitors; Q27686; also: potency is read from the fitted curve at half-maximal effect; % is scaled to controls: 0 for no effect and ±100 for the full control effect
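Kinase-Glo luminescence read after 1 h RT reaction of 0.1 nM LmPK with 0.5 mM PEP and 0.1 mM ADP. Activity scaled between uninhibited and enzyme-free controls.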
Shiga toxin inh = A qHTS for Small Molecule Inhibitors of Shiga Toxin | AID 2315, 2010 | inhibition, % at 38.7 µM | Vero cells, Shiga toxin protein synthesis inhibition reporter | actives 9.2% (n = 290,000); in the data active = inhibition mostly above about 28%, no sharp cut-off; inactive = mostly below about 43%; also: 0% is about no effect
Tb PYK inh = qHTS of Trypanosoma Brucei Inhibitors; TbPYK enzyme, Kinase-Glo Plus ATP luminescence, 45 min; Potency, µM (top dose mostly 76.8 µM), for the others: at the top dose activity, negative = inhibition, actives largely listed as inhibitors; actives 0.12% (n = 410,000); AID 624173, 2012; also: potency is read from the fitted curve at half-maximal effect; % is scaled to controls: 0 for no effect and ±100 for the full control effect; nearly all actives have a fitted effect of over 50% in size
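Screened from lowest to highest concentration, compounds were pinned into TbPYK/substrate mixtures, and ADP (130 uM final) was added. Plates sat at room temperature for 45 min prior to Kinase-Glo Plus detection by luminescence.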
Sm TGR inh = qHTS Assay for the Inhibitors of Schistosoma Mansoni Peroxiredoxins. Schistosoma mansoni thioredoxin glutathione reductase (TGR), Q962Y6. AID 485364, 2010. purified TGR, DTNB reduction, TNB absorbance 405 nm. actives 3% (n = 360,000). Potency, µM (highest dose often 114 µM), for inactives: at the highest dose activity change, negative = inhibition, actives largely listed as inhibitors; also: potency is read from the fitted curve at half-maximal effect; % is scaled to controls: 0 for no effect and ±100 for the full control effect; nearly all actives have a fitted effect of over 60% in size
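First, TGR (20 nM dispensed) and NADPH were mixed with compound. Second, a 15 min room-temperature incubation followed. Third, further NADPH and then DTNB were added to start the reaction. Finally, TNB absorbance was monitored kinetically.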
The depositor's hits bear a star; ? = inconclusive; · = no result shown; ! = not active in a repeat; [ ] = another dose, or the depositor's remark. This is one part of a sample in which hits are shown more often than they occur. Unless noted, calls follow the shape of the dose curve; as a rule, active = well fitted curve in the direction sought with a large enough effect; inconclusive = small, poorly fitted or top-dose-only effect, or another doubt; inactive = no such curve, though single readings can be large; an effect the other way counts as inactive or inconclusive.

SMILES | Giardia FBPA inh | CHX counter | LmPK inhibitor | Shiga toxin inh | Tb PYK inh | Sm TGR inh
CCc1ccccc1-n1c2c(cc(-c3nc(-c4ccc(Cl)cc4)cs3)c1=O)C(=O)CC(C)(C)C2 | · | · | · | · | -4.5% | -7.3%
COc1cccc([C@@H]2Oc3ccc(Br)cc3C(=O)[C@H]2OC(=O)Nc2ccc(C)c(Br)c2)c1 | 0.0% | · | · | · | · | ·
S=c1[nH]nc(C2CCCCC2)n1/N=C/c1ccccc1Br | 14.7% | 1.3 | -25.2% | 30.1 | ? | 0.0%
c1cc2c(cc1-c1cnc3n1CCC3)OCCO2 | -0.2% | 15.8 | -5.2% | 86.9* | -5.6% | -3.5%
O=C(O)COC(=O)Cc1ccccc1Nc1c(Cl)cccc1Cl | 15.6% | -3.1 | -2.2% | -4.2 | 1.3% | -2.0%
Cc1cc(C)cc(OC(=O)CCN2C(=O)c3ccccc3C2=O)c1 | -6.8% | -0.8 | -2.8% | 7.8 | -8.3% | -3.1%
O=C(CCCc1c[nH]c2ccccc12)Nc1ncccc1O | · | -2.6 | -4.1% | 20.2 | -7.6% | 0.2%
CC(=O)NC12CC3CC(C1)CC(C(=O)N(C)Cc1cccc(Cl)c1Cl)(C3)C2 | · | -6.6 | -3.9% | -13.9 | 1.5% | -5.0%
c1ccc(-c2nc3c(ccc4ccccc43)[nH]2)nc1 | -12.4% | 42.4* | -16.6% | 94.2* | -8.8% | 6.6%
Cc1cc(Cl)ccc1OCC(=O)N1C(C)CCCC1C (configuration not stated) | 7.4% | 20.4* | -3.5% | 73.1* | -4.3% | -9.8%
O=C(c1ccco1)N1CCN(C(c2coc3ccc(Cl)cc3c2=O)c2nnnn2C2CCCC2)CC1 (configuration not stated) | · | · | · | · | -1.6% | ·
O=C(NCc1ccc(Cl)cc1)c1csc(-c2cccnc2)n1 | -0.4% | -4.8 | 7.7% | -9.8 | -3.7% | -2.2%
Cc1cccc(-c2nc(CS(=O)CC(=O)N3CC(C)CC(C)C3)c(C)o2)c1 (configuration not stated) | 9.9% | -3.2 | -5.2% | 1.7 | -1.7% | 35.5µM*
Cc1ccc(OC(=O)c2ccc(Cl)c([N+](=O)[O-])c2)cn1 | -1.5% | -3.4 | -2.1% | -1.6 | -7.9% | 50.1µM*
O=c1oc2ccccc2n1CSc1nc2ccccc2s1 | -15.9% | 41.4* | 0.2% | 95.8* | -3.8% | 11.3%
N[C@@H](C(=O)N[C@@H]1C(=O)N2C(C(=O)O)=C(Cl)CS[C@H]12)c1ccccc1 | 19.9µM*! | -1.6 | 4.2% | -3.9 | -9.4% | -21.7%
Cc1nc(-c2ccccc2)nc2[nH]c(=O)n(-c3ccccc3)c(=O)c12 | -16.9% | 31.0* | 1.2% | 54.1* | 3.9% | -4.7%
Cc1cc(=O)n(CC(=O)N2CCCc3ccccc32)c2c1c(C)nn2-c1cccc(F)c1 | · | · | · | · | 1.2% | 5.8%
COc1cc(CN2CCNC(=O)C2CC(=O)O)cc(OC)c1 (configuration not stated) | 0.6% | -2.7 | 15.0% | -1.4 | 4.9% | -12.1%
O=C(CNC(=O)c1ccc(Br)cc1)c1ccc(Br)cc1 | 10.9% | 0.6 | 0.4% | 27.3 | 2.9% | 7.5%
CN(Cc1ccccc1)c1ncnc2c1cnn2-c1ccccc1 | -0.5% | 55.1* | 0.6% | 98.4* | -1.8% | 3.6%
Cc1ccc(/C(N)=N/OC(=O)CCc2ccccc2)cc1 | 1.7% | 33.3* | -0.9% | 91.0* | 2.1% | 2.8%
COc1ccc(NC(=O)C(c2ccccc2)c2ccccc2)cn1 | -2.6% | -2.6 | 4.5% | 31.3 | -5.7% | 3.1%
c1ccc(SCc2cc(-c3ccccc3)no2)cc1 | 0.3% | 38.7* | -3.1% | 81.7* | 8.2% | -7.7%
Cc1ccc(NC(=O)N2CCC(=O)N2)cc1 | -9.3% | 36.9* | -4.8% | 76.8* | -20.5% | -32.1%
SMILES | Giardia FBPA inh | CHX counter | LmPK inhibitor | Shiga toxin inh | Tb PYK inh | Sm TGR inh
COc1ccc(-c2csc(NC(=S)NC(=O)/C=C/c3ccc(C(C)C)cc3)n2)cc1OC | -18.2% | 23.0* | 4.8% | 14.4 | 4.5% | 1.7%
CCn1c(Cn2nnc(-c3ccccc3)n2)nnc1SCC(=O)Nc1ccc(N(C)C)cc1 | -2.7% | -7.3 | 3.8% | -26.3 | -21.8% | -4.8%
Fc1ccc2c(c1)/C(=N/Nc1ccccn1)CCS2 | -9.3% | 29.7* | 2.2% | 57.8* | -0.5% | -4.9%
O=C(c1cc(COc2c(F)cccc2F)on1)N1CCC(c2ccncc2)CC1 | 2.2% | 7.0 | 4.3% | 27.6 | -3.3% | 3.3%
COc1ccc(N(CN2C(=O)c3ccccc3C2=O)C(=O)C(C)C)cc1 | 6.8% | 21.5* | -1.9% | 12.4 | -6.5% | 5.5%
COc1ccc(NC(=O)C2CC(c3c(F)cccc3Cl)=NO2)cc1OC (configuration not stated) | -0.1% | 21.0* | -2.7% | · | 6.4% | 4.3%
Cc1ccc(C(=O)N2CCc3cc(CNC(=O)c4ccccc4F)ccc32)cc1 | · | · | · | · | 7.8% | -4.4%
COC(=O)C1=C(C)N(Cc2ccco2)C(=O)N[C@@H]1c1ccccc1 | -0.8% | -4.7 | 2.7% | -12.8 | -12.1% | 35.5µM*
CN(C)c1ccc(C(=O)C=Cc2ccc([N+](=O)[O-])cc2)cc1 | · | · | · | · | 0.5% | ·
COc1ccc(N=Nc2c(C)n[nH]c2C)cc1 | 15.3% | 28.6* | -1.7% | 119.0* | -1.8% | 29.4%
COC(=O)C1(Cc2cc(-c3ccc(Cl)cc3)no2)CCN(C(=O)OC(C)(C)C)CC1 | 7.0% | -0.6 | -8.9% | 13.3 | 5.4% | 15.5%
CN(C)c1cccc(C(=O)Nc2ccc(-c3nc4ccccc4s3)cc2)c1 | · | · | · | · | -1.3% | -2.8%
C=CCOc1ccc2c(OC)c3ccoc3nc2c1OC | 2.0% | 25.8* | 1.8% | 39.1* | -0.3% | 35.1%
COc1ccc(C2CC(c3ccc(OC)c(OC)c3)=NN2S(C)(=O)=O)cc1 (configuration not stated) | 5.8% | 63.1* | -0.2% | 88.2* | -21.2% | -4.4%
O=C(Nc1ccc(Cl)cc1)Nc1cnccn1 | 1.5% | 27.4* | -4.4% | 26.3 | 6.3% | 0.0%
FC(F)(F)c1ccc2c(c1)nc1n2CCCC1 | 3.0% | 21.5* | 0.0% | 13.2 | 2.2% | 1.6%
Cc1c(N=C/C=C/c2ccccc2)c(=O)n(-c2ccccc2)n1C | 0.9% | -2.1 | 3.8% | -11.1 | 1.2% | 3.1%[11.4 µM]
